FMDV antiviral – High Throughput Screening for Foot and Mouth Disease Virus Antivirals | FMDV antiviral cell-based qHTS | Potency, µM (series often up to 57.9 µM), hits mostly inhibitors | 410,000 tested, 1.2% active | AID 1159524, 2015; calls by dose curve; tested in HEK293T cells; also: read-out not given here; nearly all actives have a fitted effect of over 45% in size
LASV entry inh – qHTS for Inhibitors of binding or entry into cells for Lassa Virus. Lassa virus pseudotype entry inhibition, cell reporter. Potency, µM (series often up to 37.9 µM), usual class: inhibitors. 300,000 tested, 1.2% active; calls by dose curve; tested in HEK293 cells; also: nearly all actives have a fitted effect of over 50% in size
MARV entry inh – qHTS for inhibitors of binding or entry into cells for Marburg Virus | Marburg virus pseudotyped entry inhibition, cell reporter | Potency, µM (titrated, usually from 37.8 µM), hits mostly inhibitors | 300,000 tested, 1.8% active | AID 540276, 2011; calls by dose curve; tested in HEK293 cells
HCV inhibitor – qHTS Assay for Inhibitors of Hepatitis C Virus (HCV); Huh7.5.1 HCVcc-Cre infection, luciferase reporter, 44 h; Potency, µM (series often up to 41.8 µM), actives largely listed as inhibitors; 340,000 tested, 3.4% active; active = well fitted inhibition curve with a large enough effect; inconclusive = small, poorly fitted or top-dose-only effect, or another doubt; inactive = no such curve, though single readings can be large or run the other way
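Infectious HCVcc-Cre (~0.5 moi) was added to cells just after compound, with cells seeded 4 h earlier at 1,000 per well. Luciferase activity after 44 h culture reported infection; substrate was incubated 15 min at room temperature before reading.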
Shiga toxin inh – A qHTS for Small Molecule Inhibitors of Shiga Toxin; Vero cells, Shiga toxin protein synthesis inhibition reporter; inhibition, % at 38.7 µM; 290,000 tested, 9.2% active; AID 2315, 2010; in the data active = inhibition mostly above about 28%, no sharp cut-off; inactive = mostly below about 43%
CHX counter – Cycloheximide Counterscreen for Small Molecule Inhibitors of Shiga Toxin | cell reporter, cycloheximide protein synthesis inhibition counterscreen | 300,000 tested, 12% active | max response, % | AID 2314, 2010; in the data active = max response mostly above about 13%, no sharp cut-off; inactive = mostly below about 14%; also: read at 38.3 µM for the half of the compounds with a filed dose
Each line names hits and unclear results; the compound was inactive in the other large screens; ! = not active in a repeat. Rows were chosen to be rich in hits. Some 13% of all compounds tested hit in one or more screens of this group.

CC(=O)Nc1nc(C)cs1	none
CC(C)Oc1ccc(C2CC(=O)N(C)C2=O)cc1 (configuration not stated)	none (no result: LASV entry inh, MARV entry inh)
CCc1cc(=O)[nH]c(SCC(=O)N2CCCC2)n1	none (no result: Shiga toxin inh, CHX counter)
COc1ccc(C(=O)N/N=C/c2ccc(SC)cc2)cc1	LASV entry inh inconclusive, MARV entry inh inconclusive, HCV inhibitor inconclusive, CHX counter 19
COc1ccc(C2=NN(C(=O)c3cccs3)C(c3ccccc3OC)C2)cc1OC (configuration not stated)	LASV entry inh inconclusive, MARV entry inh inconclusive, HCV inhibitor 10µM
C/C(=C\c1ccccc1)C(=O)Nc1ccc(Cl)cn1	Shiga toxin inh 95, CHX counter 39 (no result: LASV entry inh, MARV entry inh)
Cc1csc(NC(=O)CCC(=O)c2cccs2)n1	CHX counter 19.3
CC1(CCc2ccccc2)NC(=S)N(c2ccc(Cl)cc2)N1 (configuration not stated)	LASV entry inh inconclusive, Shiga toxin inh 59.2, CHX counter 36.2
Cc1cc(OCc2cc(C(=O)NCC3(C)COC3)no2)cc(C)c1Cl	HCV inhibitor inconclusive (no result: LASV entry inh, MARV entry inh)
COc1ccc(C(=O)Nc2cccc(NC(=O)c3cccs3)c2)cc1	Shiga toxin inh 20.3, CHX counter 24.7 (no result: LASV entry inh, MARV entry inh)
O=C(CN1CCC(Cc2ccccc2)CC1)NC(=O)NCc1ccccc1	none
Cc1ccc(OCCNC(=O)c2ccccc2O)cc1	CHX counter 12.4
Cc1cc(OCc2cc(C(=O)NC(C)c3c(C)nn(C)c3C)no2)cc(C)c1Cl (configuration not stated)	HCV inhibitor 11.2µM, Shiga toxin inh 111.3, CHX counter 41.0 (no result: LASV entry inh, MARV entry inh)
COc1ccc(OC)c(Cc2nnc(CCC(=O)N3CCCCC3c3nccs3)o2)c1 (configuration not stated)	Shiga toxin inh 87.5, CHX counter 42.7 (no result: LASV entry inh, MARV entry inh)
CCn1c(SCC(=O)Nc2nc3ccc(C)cc3s2)nc2c(c1=O)SC(C)C2 (configuration not stated)	FMDV antiviral inconclusive, MARV entry inh inconclusive, HCV inhibitor 7.94µM
Cc1cc(/C(N)=N/OC(=O)c2ccc(Cl)cc2)no1	LASV entry inh inconclusive, MARV entry inh inconclusive, Shiga toxin inh 60.6, CHX counter 35.1
c1cc2ccc3ccc(-n4cnnn4)c4ccc(c1)c2c34	HCV inhibitor inconclusive
Cn1nnnc1SCC(=O)c1ccc(Br)s1	none
CC1=CC2=NC(=O)/C(=C\c3cc(C)n(-c4ccccc4F)c3C)C(=N)N2O1	LASV entry inh inconclusive, HCV inhibitor inconclusive, Shiga toxin inh 59, CHX counter 29
O=C(NCC(c1ccccc1)c1ccccc1)c1nn(-c2ccccc2Cl)nc1CO	FMDV antiviral inconclusive, LASV entry inh inconclusive (no result: HCV inhibitor, Shiga toxin inh, CHX counter)
Cc1cccc(-n2ncc3c(N4CCOCC4)ncnc32)c1	LASV entry inh 1.6µM, MARV entry inh 3.7µM, CHX counter 15
C/C(Cn1nc([N+](=O)[O-])cc1C)=N\NC(=O)COc1ccc(Cl)cc1Cl	none
COc1ccc(NC(=S)NC(NC(=O)c2cccc(Cl)c2)C(Cl)(Cl)Cl)c([N+](=O)[O-])c1 (configuration not stated)	LASV entry inh inconclusive, HCV inhibitor 11.2µM!
CC(=O)Nc1ccc(Br)c2ccccc12	MARV entry inh inconclusive
CS(=O)(=O)N1CCN(C2Cc3ccccc3C2)CC1	none (no result: FMDV antiviral)
CCCn1c2ccccc2c2cnn(CC(=O)NCCCN3CCN(c4ccccc4)CC3)c(=O)c21	HCV inhibitor 11µM (no result: LASV entry inh, MARV entry inh)
Oc1ccc(Cl)cc1CNc1ccc(Br)cn1	LASV entry inh inconclusive, HCV inhibitor inconclusive, Shiga toxin inh 111, CHX counter 45
FC(F)(F)c1ccc(C2NCCc3sccc32)cc1 (configuration not stated)	MARV entry inh inconclusive, CHX counter 45.3
O=[N+]([O-])c1ccc(Nc2ccccc2)c2nonc12	FMDV antiviral inconclusive (no result: LASV entry inh, MARV entry inh)
COc1ccc(F)cc1S(=O)(=O)n1nnc2ccccc21	MARV entry inh inconclusive
Cc1cc(C(=O)N/N=C/c2cc(Cl)cc([N+](=O)[O-])c2O)n[nH]1	MARV entry inh inconclusive

Screens deposited in PubChem BioAssay by National Center for Advancing Translational Sciences (NCATS).
